Activity calls are given as the source filed them. Rule for the calls: active = hit-call score of the fitted dose curve at least 0.9, where 1 is the maximum; inactive = score below 0.9.

As usually defined, the AC50 is the concentration giving half of the maximal activity seen.

Read-out in the assay: Collagen IV, COL4A1 (gene 1282)
The experiment in a line: BSK_MyoF_CollagenIV: BioMAP Diversity Plus: MyoF Assay for Collagen IV Biomarker Activity (AID 2284247). As to conditions: primary human lung fibroblasts. In outline:
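ELISA read-out of Collagen IV in lung fibroblast cultures, 24 h post-dosing; gain of signal relative to DMSO vehicle baseline defines activity.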
As for `CN(c1nccc(=O)[nH]1)C1CCN(c2nc3ccccc3n2Cc2ccc(F)cc2)CC1`, the outcome was inactive.
Take `O=C1OC2(c3ccccc31)c1ccc(O)c(Br)c1Oc1c2ccc(O)c1Br`: the AC50 is 4.52 µM (active).
For `CN(C)C(=S)SC(=S)N(C)C`, the outcome was inactive.
As for `CCC(C)c1cc([N+](=O)[O-])cc([N+](=O)[O-])c1OC(=O)OC(C)C` (configuration not stated), the AC50 was 20 µM (active).
Consider `CCCCOC(=O)CCCCCCCC(=O)OCCCC`, for which the outcome was inactive.
On the same count and under the same terms, with `CC1(C)C2=CCCC(C)(C)[C@]23CC[C@H]1C3` the entry was “inactive”; with `O=C1OC[C@H](Cc2cccc(O)c2)[C@H]1Cc1cccc(O)c1`, “inactive”; with `COc1ccc(OC)c(N=Nc2c(O)ccc3ccccc23)c1`, “inactive”.
On the same count and under the same terms, with `Oc1c(Cl)cc(Cl)c(Cl)c1Cc1c(O)c(Cl)cc(Cl)c1Cl` the entry was “inactive”; with `C=C(C)C(=O)OCCOCCOCCOCCOC(=O)C(=C)C`, “inactive”.
Still for that read-out and setting: for `IC(I)I` the value was “inactive”; for `C1=CC2C3C=CC(C3)C2C1` (configuration not stated), “inactive”.
Turning to `C[C@@H]1CCN(C(=O)[C@H](CCCN=C(N)N)NS(=O)(=O)c2cccc3c2NC[C@H](C)C3)[C@@H](C(=O)O)C1`, the outcome was inactive.
The same measure, in the same setting: for `Cc1cc(CCC(=O)OCCOCCOCCOC(=O)CCc2cc(C)c(O)c(C(C)(C)C)c2)cc(C(C)(C)C)c1O` the value was “inactive”.
With `CC(=O)Nc1ccc(C(=O)CCl)cc1`, the AC50 is 16.9 µM (active).
Turning to `CCCCN(CCCC)C(=O)N(CCCC)CCCC`, the AC50 was 8.89 µM (active).
On the same count and under the same terms, for `C=C(C)C(=O)OCC(CC)(COC(=O)C(=C)C)COC(=O)C(=C)C` the value was 14.6 µM (active).

The record behind these values is PubChem BioAssay (EPA / NIEHS).
